# Source: PubChem
# In the library only some 18% were active in any assay of this set; here they are far more common.
# TDP1 block – qHTS Assay for Inhibitors of Tyrosyl-DNA Phosphodiesterase (TDP1). Tyrosyl-DNA phosphodiesterase 1 (Homo sapiens), Q9NUW8. hit rate 0.28% among 350,000. AID 485290, 2010. Potency, µM (top dose mostly 130 µM), for the others: top-dose activity change, negative = inhibition, actives largely listed as inhibitors. recombinant TDP1, AlphaScreen DNA substrate cleavage; note: potency is the fitted concentration of half-maximal effect; % is set by controls: 0 for no effect and ±100 for the full control effect; nearly all actives have a fitted effect of over 40% in size
# Target sequence (Q9NUW8 whole entry, looked up): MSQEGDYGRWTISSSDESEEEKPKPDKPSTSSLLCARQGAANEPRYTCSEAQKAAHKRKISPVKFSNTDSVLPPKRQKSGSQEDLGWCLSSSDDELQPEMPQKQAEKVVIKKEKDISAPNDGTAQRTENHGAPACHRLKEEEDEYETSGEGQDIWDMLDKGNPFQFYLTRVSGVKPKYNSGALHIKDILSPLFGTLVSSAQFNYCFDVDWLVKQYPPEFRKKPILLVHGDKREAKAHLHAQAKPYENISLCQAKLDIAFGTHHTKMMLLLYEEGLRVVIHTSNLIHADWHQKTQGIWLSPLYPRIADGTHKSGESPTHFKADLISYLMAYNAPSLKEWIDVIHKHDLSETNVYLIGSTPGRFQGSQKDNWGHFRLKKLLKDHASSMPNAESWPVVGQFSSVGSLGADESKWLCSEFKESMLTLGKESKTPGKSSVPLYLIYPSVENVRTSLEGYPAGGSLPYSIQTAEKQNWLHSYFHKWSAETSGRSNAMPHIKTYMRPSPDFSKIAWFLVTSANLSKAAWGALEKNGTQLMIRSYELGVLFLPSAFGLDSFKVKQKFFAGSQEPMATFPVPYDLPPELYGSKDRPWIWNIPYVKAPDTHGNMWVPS
#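 Here, a 5' biotin and 3' phosphotyrosine-FITC DNA oligonucleotide reports Tdp1 activity: intact substrate bridges AlphaScreen beads, while cleavage leaves a 3' phosphate and drops signal. All incubations at room temperature.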
# TDP1 cell noCPT – qHTS for Inhibitors of human tyrosyl-DNA phosphodiesterase 1 (TDP1): qHTS in cells in absence of CPT; DT40 Tdp1-/- hTDP1 cells, no CPT, ATP luminescence, 48 h; Potency, µM (top dose mostly 46.2 µM), without a hit: top-dose activity change, negative = growth inhibition, usual class: inhibitors; hit rate 15% among 420,000; AID 686978, 2013; note: potency is the fitted concentration of half-maximal effect; % is set by controls: 0 for no effect and ±100 for the full control effect; nearly all actives have a fitted effect of over 55% in size
#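 Chicken DT40 Tdp1-/- cells complemented with human TDP1, screened without camptothecin (DMSO vehicle only), 400 cells/well. Compounds pin-transferred, cells incubated at 37 °C for at least 48 hr. Growth read as ATP-dependent luminescence (CellTiter-Glo, 30 min at RT).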
# HepG2 tox – qHTS for Inhibitors of TGF-b: Cytotox Counterscreen; AID 588856, 2011; HepG2 CAGA-GFP viability, ATP luminescence, 18 h; hit rate 0.76% among 410,000; Potency, µM (top dose mostly 46.1 µM), without a hit: at the top dose activity change, negative = cytotoxicity, usual class: cytotoxic; note: potency is the fitted concentration of half-maximal effect
#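 CellTiter-Glo luminescence gave cytotoxicity after 18 hours at 37 degrees C. The cells were HepG2 CAGA-GFP in 1% FBS DMEM, stimulated with 500 pg/mL TGF-beta after compound addition. %Activity was normalised to no-cell wells (complete cell-killing) and DMSO (no toxicity), and curves were fitted and classified.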
# IL-1B inflam inh – qHTS for Inhibitors of Inflammasome Signaling: IL-1-beta AlphaLISA Primary Screen. THP-1 LPS/ATP IL-1B secretion, AlphaLISA, 16 h; hits give low values. hit rate 4.7% among 360,000. activity change, % at 57.5 µM. AID 743279, 2014; in the data active = activity change below about -50%; inconclusive = mostly about -30% to -49%; note: % is set by controls: 0 for no effect and ±100 for the full control effect
#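 Secreted IL-1B measured by AlphaLISA bead assay after 16 h compound exposure of THP-1 cells; compounds (final up to 57.5 uM) added 1 h before LPS (250 ng/mL) and ATP (1.25 mM) stimulation; lower signal means less secretion.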
# TDP1 cell CPT – qHTS for Inhibitors of human tyrosyl-DNA phosphodiesterase 1 (TDP1): qHTS in cells in presence of CPT | chicken DT40 Tdp1-/-;hTDP1 cells + 20 nM CPT, ATP luminescence, 48 h | Potency, µM (doses to about 46.2 µM), for the others: top-dose activity change, negative = growth inhibition, hits mostly inhibitors | hit rate 12% among 420,000 | AID 686979, 2013; note: potency is the fitted concentration of half-maximal effect; % is set by controls: 0 for no effect and ±100 for the full control effect; nearly all actives have a fitted effect of over 55% in size
#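 Chicken DT40 Tdp1-/- cells stably complemented with human TDP1 were seeded at 400 cells/well in medium containing 20 nM camptothecin, exposed to pin-transferred compounds, and grown at 37 °C for at least 48 hr. Viability was read as ATP luminescence.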
# TGFb SMAD3 inh – qHTS for Inhibitors of TGF-b; HepG2 CAGA-GFP TGF-b/SMAD3 reporter, GFP fluorescence, 18 h; TGF-beta stimulated, 500 pg/mL final; Potency, µM (titrated, usually from 46.1 µM), for inactives: top-dose activity, negative = inhibition, actives largely listed as inhibitors; hit rate 1.2% among 410,000; note: potency is the fitted concentration of half-maximal effect; % is set by controls: 0 for no effect and ±100 for the full control effect; nearly all actives have a fitted effect of over 65% in size
#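 Using HEPG2 CAGA-GFP reporter cells at 1000 cells/well, we pinned test compounds, stimulated with recombinant TGF-beta (500 pg/mL final) and measured total well GFP after 18 h.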
# * marks the source's active call; other numbers are inactive results; ? = inconclusive; . = not tested or not shown; ! = not confirmed by another sample; [ ] = another dose, or the depositor's remark. Unless noted, calls come from the whole dose curve; as a rule, active = well fitted curve in the direction sought with a large enough effect; inconclusive = small, poorly fitted or top-dose-only effect, or another doubt; inactive = no such curve, though single readings can be large; an effect the other way counts as inactive or inconclusive.
SMILES,TDP1 block,TDP1 cell noCPT,HepG2 tox,IL-1B inflam inh,TDP1 cell CPT,TGFb SMAD3 inh
C=CCc1ccccc1OCC(O)CN1CCN(Cc2ccc3c(c2)OCO3)CC1 (stereo unspecified),4.1%,?,-41.2%,-19.9,16.4µM*!,-0.9%
Cc1ccc2nc(Nc3nc(-c4ccccc4)cc(=O)[nH]3)nc(C)c2c1,3.9%,8.2µM*,2.7%,?,13µM*,?
C[n+]1ccc(/C=C/c2cccs2)cc1,5.0%,-14.4%,-23.8%,14.3,-18.7%,-29.2%
Cc1ccc(N=Nc2c(N)[nH]n3c(=O)cc(-c4ccccc4)nc23)cc1,11.1%,14.6µM*,-30.0%,5.4,?,9.9%
CSc1nc(Nc2ccc(Cl)cc2)c(C#N)c(=O)[nH]1,.,17.2%,-86.0%,17.4,0.6%,-7.2%
CCNC(=O)NC(=O)COC(=O)CCCc1nc2ccccc2s1,3.6%,-15.2%,-2.7%,8.6,-0.3%,0.7%
Cc1ccccc1OCC(=O)Nc1ccc2nc(SCC(=O)N(C)c3ccccc3)sc2c1,2.6%,10.3µM*,-12.3%,.,18.4µM*,-26.5%
CC(C)(C)C(C(=O)NCc1ccccc1)N1CCN(C(=O)C2CCCO2)CC1 (stereo unspecified),.,3.9%,.,0.0,-4.5%,.
C=CCc1ccccc1OCCSc1nc(-c2cccs2)nc2cc(=O)[nH]n12,-5.3%,?,-38.0%,.,?,?
O=C(c1ccc2c(c1)OCO2)C1CCCN(Cc2ccc3cccc(F)c3n2)C1 (stereo unspecified),-1.2%,20.6µM*,-13.7%,-27.7,?,-29.6%
CC(C)Cc1ccc(CN2CCCC(NC(=O)c3cnc4ccccn4c3=O)C2)cc1 (stereo unspecified),.,23.1µM*,-13.1%,20.1,23.1µM*,?
C=CCC[C@@H](Cc1ccc(F)cc1)C(=O)OCCNC(=O)[C@@H](CC=C)CC(=O)N[C@@H](CO)Cc1ccccc1,-0.4%,-26.3%,3.4%,-19.2,?,32.4%
Cc1ccc(OCCC(=O)Nc2ccc(F)c(F)c2)cc1,1.9%,?,4.8%,0.0,-25.3%,?
Cc1ccc2c(c1)Oc1ccc(NC(=O)CCl)cc1C(=O)N2,2.5%,2.31µM*,8.91µM*,-100.0*,2.59µM*,14.1µM*
Cn1c(CNc2nc3ccccc3n2CCN2CCCCC2)nc2ccccc21,4.8%,?,-30.2%,-8.0,-23.7%,-9.8%
CCSc1nnc(NC(=O)CSc2nc3c(c(=O)n2CC)SC(C)C3)s1 (stereo unspecified),2.1%,8.2µM*,11.6%,53.1,13µM*,-1.6%
COC(=O)[C@@H]1CCCN1Cc1ccc2c(c1)CN(Cc1cccn1-c1ccccn1)CCO2,.,-13.1%,.,.,8.9%[9.04 µM],.
Cc1cc(C(=O)COC(=O)Cc2ccc(Cl)cc2)c(C)n1C,4.8%,?,-3.5%,-13.2,-10.3%,10.3%
Cc1ccc(NC(=O)CCC(=O)N/N=C/c2ccc([N+](=O)[O-])o2)cc1C,-14.2%,?,-106.2%,9.0,?,?
COc1ccc(CN(C)CC(O)COc2ccc(-c3ccccc3)cc2)cc1OC (stereo unspecified),6.8%,?,-90.1%,-70.7*,18.4µM*,?
COc1ccc(-c2nnc(SCC(=O)NC3CCCCC3)n2N)cc1,-0.4%,-5.5%,-1.8%,28.3,-0.6%,-15.2%
O=C(c1ccncc1)N1CCCC(N2CCN(c3cccc(C(F)(F)F)c3)CC2)C1 (stereo unspecified),4.6%,?,-25.4%,0.0,16.4µM*,-21.0%
CCN(CC)c1ccc(NC(=O)c2ccccc2Br)cc1S(=O)(=O)Nc1ccccc1OC,2.7%,10.3µM*,-10.9%,-60.5*,11.6µM*,-9.8%
Cc1ccc2c(c1)cc(C)c1nnc(SCC(=O)NCc3ccco3)n12,-11.9%,-27.0%,-16.5%,-17.2,?,-30.4%
COc1ccc(-c2noc(-c3ccoc3C)n2)cc1,3.6%,18.4µM*,-15.8%,25.4,?,-7.0%
SMILES,TDP1 block,TDP1 cell noCPT,HepG2 tox,IL-1B inflam inh,TDP1 cell CPT,TGFb SMAD3 inh
CCCC(=O)Oc1ccc(C2NC(=O)c3ccccc3O2)cc1OC (stereo unspecified),.,-11.4%,-18.7%,13.0,4.9%,3.6%
COc1ccc(NC(=O)c2nn(C)c3c2CSc2ccc(C)cc2-3)cc1OC,6.2%,?,11.2µM*,.,?,-27.2%
O=C(N/N=C/c1c[nH]c2ccccc12)c1ccc2c(c1)OCCO2,3.5%,16.4µM*,-17.1%,.,?,4.0%
CCOC(=O)c1ccccc1Nc1cc(C)nc2nc(-c3ccco3)nn12,3.8%,16.4µM*,-20.0%,.,?,?
O=C(C1CCC(Cn2c(=S)[nH]c3ccccc3c2=O)CC1)N1CCN(c2ccccn2)CC1 (stereo unspecified),-2.5%,23.1µM*,-1.9%,12.9,?,-16.6%
O=C(Nc1ccccc1Br)c1cc[n+]([O-])cc1,3.1%,4.0%,-3.0%,31.1,4.2%,10.1%
CCc1ccc(-n2nc(C)c3c(C(=O)N4CCN(c5cccc(Cl)c5)CC4)cc(C)nc32)cc1,3.2%,20.6µM*,5.0%,.,?,-2.4%
CCOc1ccccc1-n1c(SCC(=O)Nc2ccc(CC)cc2)nc2n[nH]c(C)c2c1=N,6.1%,13µM*,9.8%,-7.1,11.6µM*,?
Cc1cc(C(=O)NC2CCC(O)CC2)c(C)o1 (stereo unspecified),-0.5%,2.5%,-1.5%,7.8,-7.3%,?
N#Cc1ccc(CN2CCC3(CC2)CCN(S(=O)(=O)c2ccccc2)CC3)cc1,.,16.4µM*,.,.,?,.
COc1ccc(S(=O)(=O)N2CCc3ccccc32)cc1C(=O)Nc1ccc(NC(C)=O)cc1,-2.9%,?,-58.2%,-10.3,?,?
